# Screening data (PubChem BioAssay)
# LmPK inh: qHTS Assay for Inhibitors of Leishmania Mexicana Pyruvate Kinase (LmPK) | purified LmPK, Kinase-Glo ATP luminescence, 1 h | Potency, µM (series often up to 57.5 µM), for inactives: at the highest dose activity change, negative = inhibition, usual class: inhibitors | actives 0.37% (n = 290,000) | AID 1721, 2009
# Target sequence (Q27686 whole entry, looked up): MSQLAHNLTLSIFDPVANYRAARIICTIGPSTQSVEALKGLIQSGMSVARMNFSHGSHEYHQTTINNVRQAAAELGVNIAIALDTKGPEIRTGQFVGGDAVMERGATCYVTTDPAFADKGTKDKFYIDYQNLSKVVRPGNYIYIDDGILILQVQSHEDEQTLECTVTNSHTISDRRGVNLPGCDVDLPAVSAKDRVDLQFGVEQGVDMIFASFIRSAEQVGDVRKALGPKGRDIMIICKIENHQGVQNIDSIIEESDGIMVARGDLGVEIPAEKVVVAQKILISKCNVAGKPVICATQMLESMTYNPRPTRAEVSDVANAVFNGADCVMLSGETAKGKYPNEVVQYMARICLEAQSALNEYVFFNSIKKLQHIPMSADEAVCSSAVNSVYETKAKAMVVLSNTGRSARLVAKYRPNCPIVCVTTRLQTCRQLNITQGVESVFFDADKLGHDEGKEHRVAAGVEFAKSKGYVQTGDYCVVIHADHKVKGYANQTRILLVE
#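 ATP generated from ADP (0.1 mM) and PEP (0.5 mM) by 0.1 nM LmPK over 1 h at room temperature (pH 7.2 imidazole buffer) was detected by coupled luciferase luminescence. Values were normalized to uninhibited and no-enzyme wells.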
# FBPA Giardia inh: qHTS Assay for Inhibitors of Fructose-1,6-bisphosphate Aldolase from Giardia Lamblia; A8B2U2; purified Giardia FBPA; Potency, µM (top dose mostly 59.6 µM), for the others: at the highest dose activity, negative = inhibition, most hits filed as inhibitors; actives 0.71% (n = 290,000); note: nearly all actives have a fitted effect of over 55% in size
#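 Giardia FBPA (40 nM reagent) was preincubated 10 min at RT with compound (up to 57.5 uM final), then substrate plus GAPDH/TPI/NAD/arsenate coupling system with diaphorase/resazurin was added; resorufin fluorescence (525/598 nm) was read after 20 min.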
# RE007 growth inh: qHTS Assay for Inhibitors of the HIV-1 protein Vpr; S. pombe RE007 Vpr strain, BacTiter-Glo ATP luminescence, 24 h; Potency, µM (series often up to 92.2 µM), for the others: top-dose activity change, negative = less growth, actives largely listed as inhibitors; actives 0.21% (n = 360,000); active = well fitted falling curve with a large enough effect; inconclusive = small, poorly fitted or top-dose-only effect; inactive = no such curve, though single readings can be large or run the other way; note: nearly all actives have a fitted effect of over 50% in size
#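 Fission yeast strain RE007, carrying one chromosomally integrated HIV-1 vpr copy, was seeded at OD 0.01 in PMG+AL medium with 23 nL pinned compound. After 24 h at 30 °C and 99% humidity, viability was read by BacTiter-Glo luminescence.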
# Tb PYK inh: qHTS of Trypanosoma Brucei Inhibitors; pyruvate kinase (Trypanosoma brucei), Q57TT1; TbPYK enzyme, Kinase-Glo Plus ATP luminescence, 45 min; Potency, µM (doses to about 76.8 µM), without a hit: at the highest dose activity, negative = inhibition, most hits filed as inhibitors; actives 0.12% (n = 410,000); AID 624173, 2012; note: nearly all actives have a fitted effect of over 50% in size
#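 Enzyme and substrate buffer are dispensed first and compound is pin-transferred. ADP at 130 uM final then starts the reaction, which runs 45 min at room temperature. Detection reagent is added for 10 min before luminescence is imaged.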
# * = called active by the depositor; u = inconclusive; x = not tested or not shown. Shown are actives, neighbours in structure and some others; about 0.95% of the full set was active somewhere. Unless noted, calls come from the whole dose curve; as a rule, active = well fitted curve in the direction sought with a large enough effect; inconclusive = small, poorly fitted or top-dose-only effect, or another doubt; inactive = no such curve, though single readings can be large; an effect the other way counts as inactive or inconclusive. % is set by controls: 0 for no effect and ±100 for the full control effect; potency is the fitted concentration of half-maximal effect.
SMILES,LmPK inh,FBPA Giardia inh,RE007 growth inh,Tb PYK inh
CCCCn1c(-c2sccc2C)n[nH]c1=S,32µM*,-15%,14%,u
O=C(O)c1ccc(Nc2nc3c(s2)CCCC3)cc1,-24%,1%,-18%,-12%
COc1ccc(NC(=S)NCCN2CCC(C)CC2)cc1Cl,2%,14µM*,-29%,-30%
CCCC1=NN(c2ccc([N+](=O)[O-])cc2)C(=O)/C1=C/N(C)C,-23%,-8%,5%,-7%
Cc1ccc(C)c(-n2c(Cc3cccs3)n[nH]c2=S)c1,10µM*,3%,-7%,u
Cc1ccccc1-n1c(-c2cccnc2)n[nH]c1=S,11µM*,u,4%,u
CCOc1ccc2nc(/N=C/c3c(C)[nH]n(-c4ccccc4)c3=O)sc2c1,-20%,10%,u,-20%
S=c1[nH]nc(-c2ccc3ccccc3n2)n1-c1ccc2ncccc2c1,14µM*,2%,7%,4µM*
CCOC(=O)c1c(N)sc(C(=O)Nc2ccc3c(c2)OCO3)c1C,5µM*,0%,u,-20%
C=CCSC1=N/C(=C\c2sccc2C)C(=O)S1,0%,-9%,-9%,-1%
COc1ccc2c(C)c(CCC(=O)NCCc3ccc(Cl)cc3)c(=O)oc2c1,x,x,x,-1%
COc1ccc(S(=O)(=O)N2CCC(Oc3ccc(-n4cnnn4)cc3)CC2)cc1OC,x,x,x,1%
CN1C(=O)CC(C)(c2ccccc2)C1=O (stereo not given),x,x,x,-5%
O=c1[nH]sc2cc(F)ccc12,23%,u,u,u
Cc1occc1C(=O)Nc1cccc2ccccc12,25µM*,-13%,u,-11%
Cc1cccc(Nc2nc3c(s2)CCCC3)c1,-6%,-24%,25µM*,-6%
Cc1ccc(-c2cc(-c3ccc(C)cc3)[n+](-c3ccccc3)c(-c3ccc(C)cc3)c2)cc1,x,x,-13%,1%
CCCCCCCCCCCCCCCCOC[C@H](COP(=O)([O-])OCC[N+](C)(C)C)OC(=O)CCCCCCCC(=O)O,x,27%,x,x
Cc1cccc(Oc2ccc3c(c2)Oc2ccccc2NC3=O)c1,x,x,x,-6%
Cc1[nH]c2ccccc2c1/C=N/NC(N)=S,1%,-29%,-2%,-4%
COc1ccc(-n2c(SCC(=O)Nc3cc(C)cc(C)c3)nc3c(oc4ccccc43)c2=O)cc1,x,x,x,1%
Nc1nc(=S)c2[nH]c(=S)[nH]c2[nH]1,x,x,-2%,-31%
CC(=O)[C@@H]1[C@H]2[C@H](C(=O)[C@H]3OC[C@@H]2O3)[C@H]2C=Cc3ccccc3N21,x,22µM*,x,x
O=C1C(Cl)=C(Nc2ccc3cn[nH]c3c2)C(=O)c2ccccc21,u,u,32µM*,-23%
Cc1occc1C(=O)Nc1ccc2c(c1)OCO2,14µM*,-2%,-7%,-16%
SMILES,LmPK inh,FBPA Giardia inh,RE007 growth inh,Tb PYK inh
Cc1cc(C)nc(SCc2n[nH]c(=S)n2C)n1,1%,0%,-8%,u
CCOC(=O)c1ccc(NC(=O)CC2C(=O)OCCN2CC)cc1 (stereo not given),1%,2%,5µM*,2%
Clc1cccc(Cl)c1/C=N\Nc1nccs1,3%,-3%,-17%,7%
CCOC(=O)Cc1ccc(-c2ccccc2)cc1,x,x,x,-6%
CCOC(=O)c1c(-c2ccccc2)nc2ccccn12,1%,-1%,18µM*,0%
CCOc1ccc(NC(=O)c2ccc(-c3nc(COc4ccccc4)c(C)o3)cc2)cc1,x,x,x,-4%
CC(O)(c1cccc(F)c1)c1nc(-c2cccc(C(F)(F)F)c2)cs1 (stereo not given),x,x,35µM*,3%
CC(C)S(=O)(=O)c1csc(C(=O)Nc2ccc(F)cc2)c1N,14µM*,-9%,u,-12%
CN(CCCNC(=O)c1ccc(/C=N/O)nc1)CCCN(C)Cc1ccccc1,-3%,x,-22%,6%
O=C1C2C3C=CC(CNS(=O)(=O)c4ccccc4)(O3)C2C(=O)N1c1ccc(Cl)cc1 (stereo not given),-7%,1%,3.2µM*,-10%
Nc1ccc(N(CCO)CCO)cc1,-18%,5µM*,-11%,-9%
COc1cc(/C=N/n2cc(-c3ccccc3)[nH]c2=S)cc(OC)c1O,2.5µM*,-8%,18%,1.1µM*
C=CCNc1nnc(SC2CC(=O)N(c3ccc(OCCC)cc3)C2=O)s1 (stereo not given),10%,-20%,11µM*,-19%
S=c1[nH]nc(Cc2ccccc2)n1-c1ccc(Cl)cc1,-16%,7%,1%,2.8µM*
CC(=O)Oc1ccc(N2C(=O)C3C4C=CC(CO)(O4)C3C2=O)cc1 (stereo not given),7%,3%,7.9µM*,u
COc1cc(OC)c(/C=N/n2c(C3CCCCC3)n[nH]c2=S)c(OC)c1,u,1%,1%,8.9µM*
Cc1cc(C)nc(N/N=C/c2ccccc2OCc2ccccc2)n1,-2%,-7%,-11%,-3%
Cc1[nH]c2ccccc2c1C1=CC(=O)C=CC1=O,x,x,25µM*,4µM*
S=c1[nH]nc(COc2ccc(Cl)cc2)n1-c1ccccc1,u,16%,6%,8.9µM*
Cc1nc2scc(-c3ccccc3)c2c(=O)n1N=C1C=CC(=O)C=C1,-21%,-1%,-4%,4µM*
CCOc1ccc(N/C=C/C(=O)c2ccccc2)c([N+](=O)[O-])c1,4µM*,4%,73%,25µM*
O=c1c(-c2cc(O)c(O)c(O)c2)coc2cc(O)c(O)c(O)c12,x,5µM*,x,x
Cc1nc2c(O)cccc2cc1CO,6%,20µM*,3%,-1%
CC(=O)Nc1ccc(-c2cc(C(=O)O)c3c(-c4ccccc4)[nH]nc3n2)cc1,x,x,x,-11%
Cc1ccccc1/C=C(\C#N)c1nc(-c2ccc(Cl)cc2)cs1,x,x,x,0%
O=C(CCS(=O)(=O)c1ccc(Br)s1)Nc1cc(C(F)(F)F)cc(C(F)(F)F)c1,x,x,x,-5%
Cc1ccc(-n2c(Cc3noc4ccccc34)n[nH]c2=S)cc1,-20%,17%,0%,u
CCOc1ccc(NC(=O)CC2C(=O)OCCN2CC)cc1 (stereo not given),x,x,x,-7%
CCC1CCCCN1C(=O)Cn1c(=O)n(CCCCCC(=O)NCc2ccc(F)cc2)c(=O)c2sccc21 (stereo not given),x,x,x,1%
